Measured values: PubChem BioAssay AID1159580 (chemical genetic matrix, 2015)
“And” between values parts separate entries of the source, which are not always exact repeats. Identical values can stand only once. In all, about 5,500 compounds went through this assay and about 2,000 (36%) were called active. About 18% were inconclusive and are not listed. Rule as the data show it: active = normalized growth mostly below about 0.91 (no sharp cut-off); inconclusive = no clear call, values can overlap the other calls; inactive = mostly above about 0.92. The list shows a part of the results.

Test: chemical genetic growth profiling, strain panel (AID 1159580);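 also: tested at 20 µM; growth read once vehicle control cultures reached saturation at 30 °C; 1 = growth at the plate median or of vehicle wells; lower values mean less growth of the strain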
Conditions: S. cerevisiae deletion strains, growth OD

Measured: normalized growth

CN(C(=O)CN(CCO)CC(=O)N(C)C(C)(C)Cc1ccccc1)C(C)(C)Cc1ccccc1
inactive: locus YAL021C, strain ccr4, hits give low values 1.01 | locus YAL026C, strain drs2, hits give low values 1.02 | locus YAL030W, strain snc1, hits give low values 1 | locus YBL061C, strain skt5, hits give low values 1.01 | locus YBR009C, strain hhf1, hits give low values 1.01 | locus YBR021W, strain FUR4, hits give low values 0.985 | locus YBR023C, strain chs3, hits give low values 1.01 | locus YBR171W, strain sec66, hits give low values 1.04 | locus YBR229C, strain ROT2, hits give low values 0.993 | locus YBR231C, strain swc5, hits give low values 1 | locus YBR279W, strain paf1, hits give low values 1.01 | locus YCL011C, strain gbp2, hits give low values 1.01 | locus YCL016C, strain dcc1, hits give low values 1.01 | locus YCL029C, strain bik1, hits give low values 0.97 | locus YCL061C, strain MRC1, hits give low values 1.02 | locus YCL069W, strain vba3, hits give low values 1.01 | locus YCR088W, strain abp1, hits give low values 1.01 | locus YDL005C, strain med2, hits give low values 1 | locus YDL035C, strain GPR1, hits give low values 0.954 | locus YDL040C, strain nat1, hits give low values 1 | locus YDL074C, strain BRE1, hits give low values 0.978 | locus YDL101C, strain DUN1, hits give low values 1 | locus YDL134C, strain PPH21, hits give low values 0.983 | locus YDL185W, strain tfp1, hits give low values 0.954 | locus YDL192W, strain arf1, hits give low values 0.98 | locus YDR001C, strain nth1, hits give low values 1.01 | locus YDR069C, strain doa4, hits give low values 1.01 | locus YDR101C, strain arx1, hits give low values 1 | locus YDR137W, strain rgp1, hits give low values 1.07 | locus YDR159W, strain sac3, hits give low values 0.998 | locus YDR162C, strain NBP2, hits give low values 0.957 | locus YDR195W, strain ref2 0.995 | locus YDR297W, strain sur2, hits give low values 1 | locus YDR318W, strain mcm21, hits give low values 0.979 | locus YDR334W, strain swr1, hits give low values 1.02 | locus YDR335W, strain msn5, hits give low values 1.01 | locus YDR388W, hits give low values 0.979 | locus YDR392W, strain spt3, hits give low values 0.981 | locus YDR502C, strain sam2, hits give low values 0.981 | locus YEL003W, strain gim4, hits give low values 1.01 | locus YEL037C, strain rad23, hits give low values 1.02 | locus YEL061C, strain CIN8 (second series), hits give low values 1.02 | locus YEL061C, strain CIN8, hits give low values 0.997 | locus YER015W, strain faa2, hits give low values 1.02 | locus YER016W, strain bim1, hits give low values 1.03 | locus YER110C, hits give low values 0.976 | locus YER111C, strain swi4, hits give low values 1.02 | locus YER155C, strain BEM2 (second series), hits give low values 1.02 | locus YER155C, strain BEM2, hits give low values 0.994 | locus YER167W, strain BCK2, hits give low values 0.987 | locus YFR010W, strain ubp6, hits give low values 1.01 | locus YGL078C, strain dbp3, hits give low values 0.983 | locus YGL086W, strain mad1, hits give low values 0.979 | locus YGL167C, strain pmr1, hits give low values 1.01 | locus YGL173C, strain kem1, hits give low values 1.02 | locus YGL227W, strain vid30, hits give low values 1.02 | locus YGL240W, strain doc1, hits give low values 0.986 | locus YGL248W, strain PDE1, hits give low values 1.01 | locus YGL253W, strain hxk2, hits give low values 1.03 | locus YGR078C, strain PAC10, hits give low values 1 | locus YGR135W, strain pre9, hits give low values 0.973 | locus YGR229C, strain SMI1, hits give low values 0.98 | locus YGR252W, strain gcn5, hits give low values 1.01 | locus YHR013C, strain ard1, hits give low values 1.04 | locus YHR027C, strain rpn1, hits give low values 1.02 | locus YHR030C, strain SLT2, hits give low values 0.985 and 0.989 | locus YHR079C, strain IRE1 (second series), hits give low values 0.975 | locus YHR079C, strain IRE1, hits give low values 0.98 | locus YHR094C, strain hxt1, hits give low values 0.99 | locus YHR129C, strain ARP1, hits give low values 0.992 | locus YHR142W, strain chs7, hits give low values 1.02 | locus YHR200W, strain rpn10, hits give low values 0.971 | locus YIL066C, strain RNR3, hits give low values 0.996 | locus YIL073C, strain SPO22, hits give low values 1.14 | locus YIL125W, strain kgd1, hits give low values 0.988 | locus YIR030C, strain dcg1, hits give low values 0.976 | locus YJL092W, strain hpr5, hits give low values 1.01 | locus YJL095W, strain BCK1 (second series), hits give low values 1.01 | locus YJL095W, strain BCK1, hits give low values 1.01 | locus YJL115W, strain asf1, hits give low values 1.02 | locus YJL129C, strain trk1, hits give low values 1.02 | locus YJL134W, strain LCB3, hits give low values 0.986 | locus YJL154C, strain vps35, hits give low values 1.01 | locus YJL164C, strain tpk1, hits give low values 1 | locus YJL166W, strain qcr8, hits give low values 1.01 | locus YJL168C, strain set2, hits give low values 0.989 | locus YJL187C, strain SWE1 (second series), hits give low values 1.01 | locus YJL187C, strain SWE1, hits give low values 1.01 | locus YJR043C, strain POL32, hits give low values 0.962
